Compounds with a hit are over-represented: about 14% of the library has one in this group of screens.
Sm TGR inh = S. mansoni TGR enzyme inhibition; AID 485364; Potency, µM (titrated, usually from 114 µM), without a hit: at the top dose activity change, negative = inhibition, usual class: inhibitors; actives 3% (n = 360,000); purified TGR, DTNB reduction, TNB absorbance 405 nm; further: potency means the concentration at half of the fitted maximal effect; nearly all actives have a fitted effect of over 60% in size
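TGR 20 nM + NADPH 100 uM (dispensed conc.), cpd preinc 15 min RT; start with NADPH (500 uM addition) then DTNB (15 mM addition). Kinetic TNB absorbance, 405 nm filter. Four-parameter Hill fit across titration.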
Pf growth 96h = inhibits malaria parasite growth, 96 h; P. falciparum luciferase reporter growth, 96 h; Potency, µM (highest dose often 28.7 µM), for the others: at the highest dose activity change, negative = inhibition, most hits filed as inhibitors; actives 6.9% (n = 320,000); further: potency means the concentration at half of the fitted maximal effect
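Cell-based qHTS: luciferase-tagged P. falciparum in erythrocytes (2% hematocrit, 0.05% parasitemia final) incubated with compounds for 96 hours, 37 C, 5% CO2; luciferase detection reagent then added and luminescence measured.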
Pf growth 48h = inhibits P. falciparum growth in the first generation, 48 h; actives 5.9% (n = 310,000); AID 504832; P. falciparum luciferase growth in erythrocytes, 48 h; Potency, µM (doses to about 28.7 µM), without a hit: at the highest dose activity change, negative = inhibition, hits mostly inhibitors; further: potency means the concentration at half of the fitted maximal effect
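Erythrocytes infected with P. falciparum carrying an integrated firefly luciferase reporter (2% hematocrit, 0.1% parasitemia final) were exposed to compounds in RPMI 1640 with 0.5% Albumax at 37 C, 5% CO2. Growth inhibition was scored as reduced luminescence.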
FBPA Giardia inh = Giardia lamblia aldolase inhibition. Potency, µM (titrated, usually from 59.6 µM), for inactives: top-dose activity, negative = inhibition, most hits filed as inhibitors. purified Giardia FBPA. actives 0.71% (n = 290,000). A8B2U2. AID 2451; further: potency means the concentration at half of the fitted maximal effect; nearly all actives have a fitted effect of over 55% in size
Target sequence (A8B2U2 whole entry, looked up): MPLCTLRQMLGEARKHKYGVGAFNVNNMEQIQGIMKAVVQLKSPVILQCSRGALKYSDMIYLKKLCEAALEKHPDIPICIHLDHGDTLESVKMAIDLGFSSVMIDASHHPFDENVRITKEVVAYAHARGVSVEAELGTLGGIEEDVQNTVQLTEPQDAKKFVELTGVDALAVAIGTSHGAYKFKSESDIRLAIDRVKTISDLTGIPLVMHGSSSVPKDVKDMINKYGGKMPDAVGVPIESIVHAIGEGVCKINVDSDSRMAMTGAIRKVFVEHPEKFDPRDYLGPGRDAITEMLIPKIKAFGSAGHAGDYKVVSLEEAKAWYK
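40 nM FBPA preincubated 10 min at RT with compound (up to 57.5 uM final), then substrate plus GAPDH/TPI/NAD/arsenate coupling and diaphorase/resazurin added. Fluorescence read after 20 min at RT, 525/598 nm.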
HCMV antiviral = human cytomegalovirus inhibition. actives 4.5% (n = 410,000). AID 1259415. HFF cells, HCMV-luciferase reporter, 72 h; active compounds read low. activity change, negative = inhibition, % at 57.5 µM; in the data active means activity change below about -60%; inconclusive means no clear call, values can overlap the other calls; inactive means above about -39%
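Two-dose cell screen: HFF monolayers treated with compounds and infected with luciferase-expressing HCMV at 1 PFU/cell, 72 h at 37C, then lysed for luciferase measurement.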
The depositor's hits bear a star; ? = inconclusive; · = no result shown. Unless noted, the call rests on the fitted dose curve; in most records, active means well fitted curve in the direction sought with a large enough effect; inconclusive means small, poorly fitted or top-dose-only effect, or another doubt; inactive means no such curve, though single readings can be large; an effect the other way counts as inactive or inconclusive. On the % scale 0 is the no-effect control and ±100 the full control effect.

SMILES	Sm TGR inh	Pf growth 96h	Pf growth 48h	FBPA Giardia inh	HCMV antiviral
OCCC1CN(Cc2cnc(-c3ccccc3)s2)CCN1Cc1ccccc1 (stereo not drawn)	17%	12µM*	-22%	1%	?
COc1ccc(OC)c(S(=O)(=O)NC(C)c2cnn(-c3ccccn3)c2C)c1 (stereo not drawn)	-1%	15µM*	7%	·	8
O=C(c1ccccc1)N1CCC(CC2CC(c3cccc(Br)c3)=NO2)(C(=O)NCC2CCCCC2)CC1 (stereo not drawn)	-1%	5.2µM*	?	4%	·
COc1ccc(C=O)cc1CN1C(=O)c2ccccc2C1=O	7%	0.15µM*	?	3%	30
CC(C)(C)n1nnnc1C(c1cc2ccccc2o1)N(CCC#N)Cc1ccccc1 (stereo not drawn)	·	·	·	·	-39
COc1ccc(CNC(=O)c2cccc(N(C)C)c2)cc1	18%	1.9µM*	17%	-12%	24
COC(=O)[C@@H]1[C@@H](CO)[C@@H]2Cn3c(ccc(Br)c3=O)[C@H]1N2S(=O)(=O)c1cccc(C)c1	·	·	·	·	-2
CC(=O)N1CCN(c2ccc(NCc3ccc(C)s3)cc2)CC1	-24%	?	·	?	-37
CCOC(=O)N1CCN(C(=O)c2ccc(Cn3c(=S)[nH]c4cc5c(cc4c3=O)OCO5)cc2)CC1	-2%	?	13µM*	-4%	-7
COc1cc(C(=O)N2CC(=O)Nc3ccccc32)cc(OC)c1OC	·	·	·	·	-17
Cc1ccc(SC(C)C(=O)O/N=C(\N)c2ccncc2)cc1 (stereo not drawn)	40µM*	?	?	·	-15
CCOC(CNc1ncnc2sc(-c3ccccc3)cc12)OCC	?	?	?	5%	-72*
CN1CCN(c2nc(-c3ccoc3)nc3ccccc23)CC1	·	·	·	1%	·
CCO[C@H]1OC(C(=O)NCc2nc3ccccc3[nH]2)=C[C@@H](c2ccc3c(c2)OCO3)[C@@H]1CCCO	·	·	·	·	30
CC(/C=C/c1ccc(Cl)o1)=C\C(=O)O	8.9µM*	1.5µM*	14%	3%	-1
COc1ccccc1-c1ccc2ncnc(NCCN3CCOCC3)c2c1	·	·	·	0%	·
O=C(C1=C[C@H](c2ccc(Br)cc2)C[C@H](OCc2ccc(CO)cc2)O1)N1CCN(Cc2ccc3c(c2)OCO3)CC1	?	7.4µM*	?	-8%	?
O=C(NCc1cccs1)[C@@H]1CSC2c3ccccc3C(=O)N21 (stereo partly drawn)	18%	-17%	-1%	-3%	-18
CC(=O)c1c(NCCc2ccccc2)nc(=S)n(-c2ccccc2)c1C	-3%	-1%	18%	-1%	-101*
Cc1cc(NC(=O)CCC(=O)N(CC(=O)NC2CCCC2)c2ccccc2)no1	-28%	15µM*	?	-1%	27
Nc1ccc(Oc2ncccn2)cc1	35µM*	3%	-2%	?	-22
O=C(Cn1cc[n+](CC(=O)c2ccc(Cl)cc2Cl)c1)c1ccc(Cl)cc1Cl	-3%	?	?	9%	-27
O=C(CCN1C(=O)/C(=C\c2ccccc2F)SC1=S)N1CCCCC1	-9%	?	7%	7%	19
CN1CCCC(CC2Oc3ccccc3Sc3ccccc32)C1 (stereo not drawn)	-7%	?	13µM*	-22%	?
COc1ccc(NC(=O)CSC2=Nc3ccccc3N=C(c3ccc(F)cc3)C2)cc1OC	-2%	·	·	·	-102*
SMILES	Sm TGR inh	Pf growth 96h	Pf growth 48h	FBPA Giardia inh	HCMV antiviral
COc1ccc(F)cc1-c1cc(C(=O)Nc2cccnc2)[nH]n1	·	·	·	·	44
COCC(C)NC(=O)c1ccc2nc(-c3ccccc3)c(-c3ccccc3)nc2c1 (stereo not drawn)	-7%	0%	11%	11%	37
O=C(Nc1cccc2ccccc12)OC1C=CS(=O)(=O)C1 (stereo not drawn)	-14%	-49%	-73%	-3%	-70*
COC(=O)CN(C#N)c1nc(N(C)C)nc(N(C)C)n1	-2%	4.1µM*	-7%	-3%	3
COc1ccc(NC(=O)CSc2nc(-c3ccco3)cc(C(F)(F)F)n2)cc1Cl	0%	·	·	·	-69*
COc1cccc(OC(=O)c2cc3ccccc3oc2=O)c1	2%	?	-2%	1%	17
O=C(NCCc1nc(-c2ccccc2)cs1)c1ccc(Br)cc1	-8%	0%	9%	-3%	-24
CC1=C(C#N)C(c2cccnc2)C2=C(CC(c3ccc(Cl)cc3)CC2=O)N1 (stereo not drawn)	-11%	6.6µM*	·	-6%	?
CCN(c1ccccc1)S(=O)(=O)c1nnc(NC(=O)COc2ccccc2F)s1	-4%	·	·	·	-5
CCOC(=O)c1c(NC(=O)C2c3ccccc3Oc3ccccc32)sc(C(C)=O)c1C	5%	?	?	-9%	-82*
CC(C)C[C@@H](CC(=O)N[C@@H](CCCN)CC(=O)N[C@@H]1CCNC[C@H]1C(=O)N[C@H](CC(=O)N[C@@H](CCC(=O)O)CC(=O)O)Cc1c[nH]c2ccccc12)NC(=O)[C@@H]1CCCC[C@H]1N	·	·	·	-27%	·
COc1ccccc1OCC(=O)NCCSCc1cccc(Cl)c1	-4%	12µM*	11%	-3%	21
Cc1ccc(Cn2c(C(CO)Nc3nc(-c4ccc(F)cc4)cs3)nc3ccccc32)cc1 (stereo not drawn)	·	·	·	·	-60*
Oc1cccc(Nc2nc(-c3ccccc3Cl)nc3ccccc23)c1	3%	-11%	?	6%	?
COC(=O)c1ccc(NC(=O)CN2C(=O)CC(C)S(=O)(=O)c3ccccc32)cc1 (stereo not drawn)	-2%	?	27%	9%	-7
CCc1nc2ccccc2c(C(=O)OCC(=O)Nc2cccc(S(=O)(=O)N3CCOCC3)c2)c1C	14%	?	?	-7%	-32
CCOC(=O)c1ccc(CN(Cc2ccccc2C)S(=O)(=O)c2ccc(C(C)(C)C)cc2)cc1	7%	·	·	·	15
O=C(Nc1cc(S(=O)(=O)N2CCCCC2)ccc1Oc1ccccc1)C1=COCCO1	-1%	10µM*	10µM*	3%	-20
COc1ccc(CNC(=O)Cn2c(=O)nc(-c3ccccc3F)c3cc(Cl)ccc32)cc1	0%	·	·	·	-23
